VACV Venus inh: vaccinia inhibition (Venus reporter); Vaccinia virus Venus reporter expression, fluorescence; Potency, µM (highest dose often 36.5 µM), usual class: inhibitors; 330,000 compounds, 0.46% hits; calls by dose curve; tested in A549 cells; also: nearly all actives have a fitted effect of over 30% in size
AMA1-RON2 inh: disrupts binding of P. falciparum AMA1 to RON2; AlphaScreen AMA1-biotinylated RON2 peptide binding; Potency, µM (highest dose often 58.2 µM), actives largely listed as inhibitors; 360,000 compounds, 0.2% hits; also: nearly all actives have a fitted effect of over 45% in size
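AMA1 (3D7) with his tag at 25 nM final met compounds first, then biotinylated RON2 peptide at 25 nM; detection used donor plus acceptor beads, 10 µg/mL apiece, read by AlphaScreen after 30 min at room temperature.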
Pf growth 48h: inhibits P. falciparum growth in the first generation, 48 h; P. falciparum luciferase growth in erythrocytes, 48 h; Potency, µM (top dose mostly 28.7 µM), most hits filed as inhibitors; 310,000 compounds, 5.9% hits
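Compounds are pin-transferred into medium, infected erythrocytes (2% hematocrit, 0.1% parasitemia final) are added, and plates sit one parasite generation at 37 C in 5% CO2. Detection reagent is then added and luminescence measured.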
VACV mCherry inh: vaccinia inhibition (mCherry reporter) | Vaccinia virus mCherry reporter infection, fluorescence | Potency, µM (top dose mostly 36.5 µM), most hits filed as inhibitors | 310,000 compounds, 0.63% hits; calls by dose curve; tested in A549 cells; also: nearly all actives have a fitted effect of over 35% in size
Pf growth 96h: P. falciparum growth inhibition at 96 hours; P. falciparum luciferase reporter growth, 96 h; AID 504834; 320,000 compounds, 6.9% hits; Potency, µM (doses to about 28.7 µM), actives largely listed as inhibitors
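Compounds incubated with erythrocytes infected by luciferase-expressing P. falciparum (2% hematocrit, 0.05% parasitemia final) for 96 hours, 37 C in 5% CO2. Growth inhibition scored as decreased luciferase luminescence.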
Each line names hits and unclear results; the compound was inactive in the other large screens. Most compounds without a hit are left out; they make up all but 8.7% or so of the library. Unless noted, calls follow the shape of the dose curve; as a rule, active = well fitted curve in the direction sought with a large enough effect; inconclusive = small, poorly fitted or top-dose-only effect, or another doubt; inactive = no such curve, though single readings can be large; an effect the other way counts as inactive or inconclusive.

CCCCn1nc2cc(C(=O)NCC34CC5CC(CC(C5)C3)C4)ccc2c1OC	VACV Venus inh inconclusive, Pf growth 48h inconclusive, VACV mCherry inh 6.31µM, Pf growth 96h 14.7µM
CCN(Cc1ccccc1)C(c1cccs1)c1nnnn1C1CCCCC1 (stereo not given)	Pf growth 48h 9.3µM
Cc1ccc(-n2c(SCCN)nnc2-c2cccc(C)c2)cc1	Pf growth 48h 10µM, Pf growth 96h inconclusive
CCOc1ccc(CCNC(=O)c2ccc3c(c2)N(Cc2ccccc2)C(=O)c2ccccc2S3=O)cc1OCC (stereo not given)	none (no result: AMA1-RON2 inh, Pf growth 48h, Pf growth 96h)
Cc1cccc(NS(=O)(=O)c2ccc(NC(=O)N3CCCCC3)cc2)c1	none
CCCCN(C)CCNC(=O)c1cc(=O)[nH]c2ccc(S(=O)(=O)N3CCCCCC3)cc12	none (no result: AMA1-RON2 inh, Pf growth 48h, Pf growth 96h)
CC(=O)NC(c1ccc(Cl)cc1)c1ccc2cccnc2c1O (stereo not given)	none (no result: VACV Venus inh, Pf growth 48h, VACV mCherry inh, Pf growth 96h)
C#CCOCCOCCOCCNc1nc(N2CCN(C(=O)[C@H]([C@@H](C)CC)n3cc(CCCCN)nn3)CC2)nc(N2CCN(C(=O)[C@H](CCCCN)n3cc(CC(C)O)nn3)CC2)n1 (stereo not given in full)	none
CC(C)N1CCN(c2ccc(OC[C@H]3CO[C@](Cn4cncn4)(c4ccc(Cl)cc4Cl)O3)cc2)CC1	Pf growth 48h 13.1µM, Pf growth 96h 9.28µM
COc1ccccc1N1CCN(c2ccc(=O)n(CC(=O)NCc3ccc(F)cc3)n2)CC1	none (no result: AMA1-RON2 inh, Pf growth 48h, Pf growth 96h)
COc1ccc(OCc2nnc(SCC(=O)N3CCCCC3)o2)cc1	Pf growth 96h 12µM
CC(C)Cn1cc(NC(=O)NCc2ccccc2Cl)c2ccccc2c1=O	none (no result: AMA1-RON2 inh, Pf growth 48h, Pf growth 96h)
CCOc1ccc(S(=O)(=O)N2CCC(C(=O)Nc3cccc(NC(C)=O)c3)CC2)cc1	none
Cc1ccc(S(=O)(=O)Oc2cccc(N3C(=O)C4CC=CCC4C3=O)c2)cc1 (stereo not given)	Pf growth 48h inconclusive, Pf growth 96h inconclusive (no result: VACV Venus inh, VACV mCherry inh)
O=C(/C=C/c1ccc2c(c1)OCO2)c1ccco1	Pf growth 96h 6.6µM
Cc1ccc(CN2CCC(=O)N(Cc3ccccn3)CC2)c(C)c1	none (no result: AMA1-RON2 inh, Pf growth 48h, Pf growth 96h)
Cc1[nH]c2ccccc2c1C(=O)COC(=O)c1ccccc1SCC(=O)N1CCCC1	none (no result: AMA1-RON2 inh, Pf growth 48h, Pf growth 96h)
CCn1nc(-c2ccccc2C)nc2c(=O)n(C)c(=O)nc1-2	VACV Venus inh 6.31µM, VACV mCherry inh 5.62µM (no result: AMA1-RON2 inh, Pf growth 48h, Pf growth 96h)
CCOc1ccc(-c2cc3nc(C4CCN(C(=O)OC(C)(C)C)CC4)c(C(=O)O)cn3n2)cc1	Pf growth 48h 0.47µM, Pf growth 96h inconclusive (no result: VACV Venus inh, VACV mCherry inh)
O=C(OCc1ccccc1)/C(=C/c1cccc2ccccc12)NC(=O)c1ccccc1	Pf growth 48h 6.57µM, Pf growth 96h inconclusive
COc1ccc(C)cc1N/C(N)=N/c1nc(C)cc(C)n1	Pf growth 48h 11.7µM, VACV mCherry inh inconclusive, Pf growth 96h inconclusive
COc1cc(OC)c(N(C)S(=O)(=O)c2cccc(C(=O)Nc3nc(C)cs3)c2)cc1Cl	Pf growth 48h 13.1µM, Pf growth 96h inconclusive (no result: VACV Venus inh, VACV mCherry inh)
Cc1ccc(S(=O)(=O)N(C)c2ccc(OC(C)C(=O)N(C)c3ccccc3)cc2)cc1 (stereo not given)	Pf growth 48h inconclusive, Pf growth 96h inconclusive
CC(C(=O)Nc1ccc2c(c1)OCO2)c1ccc([N+](=O)[O-])cc1 (stereo not given)	Pf growth 48h 2.3µM, Pf growth 96h inconclusive
CC(=O)Nc1ccc(NC(=O)c2ccc(C)c(S(=O)(=O)Nc3cccc(C)c3)c2)cc1	Pf growth 48h 11.7µM
O=c1c(CO)cc(CO)cc(CO)c1O	AMA1-RON2 inh 22.4µM, Pf growth 48h inconclusive (no result: VACV Venus inh, VACV mCherry inh)
CC(C)(C)c1cc(Br)c(O)c(N=Nc2ccc(S(=O)(=O)N3CCOCC3)cc2)c1	Pf growth 48h 11.7µM, Pf growth 96h 10.4µM
CC(C)CCN(CCC(C)C)C/C(O)=C(\C#N)c1nc(-c2ccccc2)cs1	Pf growth 96h 2.6µM (no result: Pf growth 48h)
COC(=O)CN1C(=S)N(c2ccc(F)cc2)C(=O)C1CC(=O)Nc1ccc(F)cc1 (stereo not given)	AMA1-RON2 inh inconclusive, Pf growth 48h 10.4µM, Pf growth 96h inconclusive
COc1ccc(CN2C(=O)c3cccnc3C2=O)cc1S(=O)(=O)N1CCCC(C)C1 (stereo not given)	Pf growth 96h 15µM (no result: VACV Venus inh, VACV mCherry inh)
CN(N=O)c1ccc(/C=C/c2ccccc2)cc1	none (no result: AMA1-RON2 inh, Pf growth 48h, Pf growth 96h)
CC(C)Cn1c(=O)c2c(nc3n2CCCN3Cc2ccccc2)n(C)c1=O	Pf growth 48h 10µM, Pf growth 96h 12µM
CCCn1nnc(NC(=S)NC(=O)CC)n1	none (no result: VACV Venus inh, Pf growth 48h, VACV mCherry inh)
CCC(C)Nc1nc(CN2CCOCC2)nc2sc3c(c12)CCC3 (stereo not given)	Pf growth 96h 9.3µM (no result: Pf growth 48h)
CN(C)c1ccc(/C=C2\NC(=O)NC2=O)cc1	none (no result: AMA1-RON2 inh, Pf growth 48h, Pf growth 96h)
COc1cccc(N2CCN(C(=O)C3Cc4ccccc4N3C(C)=O)CC2)c1 (stereo not given)	none (no result: AMA1-RON2 inh, Pf growth 48h, Pf growth 96h)

High-throughput results: PubChem BioAssay, National Center for Advancing Translational Sciences (NCATS)
